This is an account of results in PubChem BioAssay AID2685 (National Center for Advancing Translational Sciences (NCATS), 2010).

In all, about 320,000 compounds went through this assay and about 2,100 (0.66%) were called active. Inconclusive results (about 53%) are left out. The call rests on the fitted dose curve; in most records, active means well fitted inhibition curve with a large enough effect in the signal ratio, with a control signal flat (not every such curve was filed as active); inconclusive means small, poorly fitted or top-dose-only effect, or effect the other way, or a change in a side signal; inactive means flat fitted curve, though single readings scatter; the % refers to the signal ratio. The entries come from a sample that favours actives as a whole.
Potency means the concentration at half of the fitted maximal effect.

A short description of this test: qHTS Assay for Lipid Storage Modulators in Drosophila S3 Cells.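 On cell number change: cells counted by Cell Tracker Red CMTPX staining in the red channel.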 The note with it: BODIPY lipid droplet fluorescence, 18-24 h, cells fed with added oleic acid; cell number change: measured here: cell count max response; series mostly up to 46.1 µM. An outline of the steps: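 Drosophila S3 cells got compounds at several concentrations plus oleic acid (400 uM solution). Laser-scanning cytometry with 488 nm excitation read lipid droplets at 500-530 nm and cells at 575-640 nm. Percent activity was relative to 20 uM Triacsin C.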
Turning to `COc1ccc(/C=C2/SC(=O)N(CC(O)Cn3c4ccccc4c4ccccc43)C2=O)cc1` (stereo not drawn), the Potency result was “inactive” and the cell number change was found to be -7.54%.

Turning to `CCOC(=O)C1=C(COc2ccccc2)NC(=O)NC1c1cccc([N+](=O)[O-])c1` (stereo not drawn), the Potency is 9.2 µM (active) and the cell number change came to 3.89%.

On to `O=C(NCCN1CCOCC1)c1ccc(CS(=O)c2ccccc2Cl)o1` (stereo not drawn), for which the Potency was 4.11 µM (active) and the cell number change was -8.85%.

`Cc1cc(OC(C)C(=O)NCC2CCC(C(=O)O)CC2)c2c(C)cc(=O)oc2c1` (stereo not drawn): the Potency entry is “inactive” and the cell number change was -0.291%.

`COc1ccc(CCNCc2c(OC)ccc3ccccc23)cc1OC`: the Potency result is “inactive” and the cell number change was 20.1%.

Regarding `Cn1c(=O)n(C)c2cc(NC(=O)c3ccc(F)cc3)ccc21`, the Potency result is “inactive” and the cell number change came to -7.46%.

In the case of `CCCN(CC(=O)Nc1ccccc1OC)C(=O)C1CCCC1`, the Potency was 3.66 µM (active).

As for `COc1ccc(NC(=O)C(=O)Nc2cccc3cccnc23)cc1OC`, the Potency entry was “inactive” and the cell number change was 32.1%.

`CN1CCN(c2ccc(CNS(=O)(=O)Cc3ccc(Cl)cc3)cc2)CC1`: the Potency entry was “inactive” and the cell number change was found to be -12.5%.

As for `CC(C)(C)OC(=O)NCCCCCO`, the Potency entry was “inactive” and the cell number change worked out at -1.04%.

Turning to `O=C(CCN1CCCCCC1)Nc1ccc(F)cc1`, the Potency entry was “inactive” and the cell number change was -3.75%.

With `COc1ccc(N2CCN(C(=O)COC(=O)/C=C/c3ccc(OC(F)F)cc3)CC2)cc1`, the Potency result was “inactive”.

Turning to `COc1ccc(CNS(=O)(=O)c2c(C(=O)N3CCCCC3)c(C)n(C)c2C)cc1`, the Potency result was “inactive” and the cell number change is -6.92%.

As for `CC(=O)Nc1ccc(NC(=O)CSc2nnc(C3CC3)n2C)cc1`, the Potency entry was “inactive” and the cell number change stood at -6.84%.

Take `CC(C)CC(=O)/C=C/n1c(=S)oc2ccccc21`: the Potency is 23.1 µM (active) and the cell number change was -3.17%.

`COc1cc(OC)cc(C(=O)N(Cc2nc(-c3cccc(C)c3)no2)C(C)C)c1`: the Potency result was “inactive”.

As for `CCC(C)NC(=O)C(=O)NCc1ccccn1` (stereo not drawn), the Potency entry was “inactive” and the cell number change was found to be 4.8%.

Consider `O=C(Cn1cncn1)NCc1cccc2ccccc12`, for which the Potency entry was “inactive” and the cell number change is -12.1%.

In the case of `CCOC(=O)C1=C(COC(=O)/C=C/c2cccc(OC)c2OC)NC(=O)NC1C` (stereo not drawn), the Potency entry is “inactive”.

`Cc1ccc(S(=O)(=O)N2CCC(C(=O)NCCc3ccccc3)CC2)cc1`: the Potency was 23.1 µM (active) and the cell number change was -12.9%.

As to `Cc1ccc2[nH]c3c(c2c1)CCN1C(=O)OC(C)(C)C31C` (stereo not drawn), the Potency result is “inactive” and the cell number change is -17.1%.

For the molecule `Cc1ccc(S(=O)(=O)N2CCCOC2)cc1`, the Potency is 20.6 µM (active) and the cell number change was -23.3%.

Turning to `COC(=O)Cc1cc(=O)n2[nH]c(C)c(-c3ccccc3)c2n1`, the Potency result is “inactive” and the cell number change was -1.66%.

Turning to `CCCn1nc(C(=O)N2CCN(S(=O)(=O)c3ccc(C)c(C)c3)CC2)c2ccccc2c1=O`, the Potency was 11.6 µM (active) and the cell number change is 29.1%.

For the molecule `CN1CCC(NC(=O)Nc2ccc(Br)cc2)CC1`, the Potency result is “inactive” and the cell number change is -12.5%.

For the molecule `CC(c1ccccc1)n1c(CCCO)nc2ccccc21` (stereo not drawn), the Potency result is “inactive” and the cell number change was -13.2%.

`CCC1(c2ccc(F)cc2)NC(=O)N(CC(=O)c2cc(C)n(C3CC3)c2C)C1=O` (stereo not drawn): the Potency entry was “inactive” and the cell number change was found to be -20.6%.

For the molecule `O=c1[nH]c2ccccc2nc1C(Cl)c1ccccc1` (stereo not drawn), the Potency result is “inactive” and the cell number change worked out at 23.2%.

On to `Cc1cccc(NC(=O)CCNC(=O)c2ccccc2Cl)n1`, for which the Potency result was “inactive”.

`O=C(CCOc1ccccc1)N1CCN(S(=O)(=O)c2cccs2)CC1`: the Potency entry was “inactive” and the cell number change was found to be 5.86%.

In the case of `COc1ccc(CNC(=O)c2cc(C3CC3)nc3c2cnn3C(C)C)cc1OC`, the Potency was 11.6 µM (active) and the cell number change was 1.25%.

Consider `C=CCN(C(=O)c1csnn1)C(C(=O)NC1CCCCC1)c1ccccc1F` (stereo not drawn), for which the Potency is 13 µM (active) and the cell number change came to 2.14%.

Regarding `CN(c1ccc(C(=O)N2CCOCC2)cc1)S(C)(=O)=O`, the Potency is 25.9 µM (active) and the cell number change is -14.6%.

In the case of `CCN1CCN(C(=S)c2ccc(Br)cc2)CC1`, the Potency entry is “inactive” and the cell number change was -1.28%.

On to `COC(=O)Nc1ccc(S(=O)(=O)N2CCN(c3ccc(F)cc3)CC2)cc1`, for which the Potency result was “inactive”.

Regarding `CC(=O)Nc1cccc(NC(=O)c2ccccc2OCc2ccccc2)c1`, the Potency was 0.103 µM (active) and the cell number change stood at 4.05%.

`CCOc1ccc(C(=O)OCC(=O)N2CC(C)OC(C)C2)cc1OCC` (stereo not drawn): the Potency entry is “inactive” and the cell number change is -6.35%.

Regarding `Cc1ccc2cc(CN(Cc3ccco3)C(=S)NCC3CCCO3)c(=O)[nH]c2c1` (stereo not drawn), the Potency entry was “inactive” and the cell number change was 3.25%.

For the molecule `CN1CCN(NC(=O)c2ccc(S(=O)(=O)N3CC4(C)CC3CC(C)(C)C4)cc2)CC1` (stereo not drawn), the Potency entry is “inactive” and the cell number change came to 3.86%.

Take `CC(=O)c1c(C)[nH]c(C(=O)Nc2ccccn2)c1C`: the Potency was 29.1 µM (active) and the cell number change came to -7.6%.

In the case of `CN(C)c1ccc(/C=C2\SC(=O)N(CC(O)Cn3c4ccccc4c4ccccc43)C2=O)cc1` (stereo not drawn), the Potency result is “inactive” and the cell number change is 1.42%.

Consider `COCCCNc1nc(-c2ccc(Cl)cc2)nc2ccccc12`, for which the Potency entry was “inactive”.

With `CCc1ccc(OCC(=O)N(C)CCC#N)c(Br)c1`, the Potency entry was “inactive”.

For `O=C(CCN1CCN(C(=O)c2ccccc2)CC1)c1ccc(Br)cc1`, the Potency result is “inactive” and the cell number change was 16%.

Regarding `CC1CN(S(=O)(=O)c2cccc(C(=O)Nc3ccccc3N3CCOCC3)c2)CC(C)O1` (stereo not drawn), the Potency entry is “inactive” and the cell number change was -20.3%.

For `Cc1ccc2c(c1)C1CN(C)CCC1N2S(=O)(=O)c1cccc(F)c1` (stereo not drawn), the Potency was 14.6 µM (active) and the cell number change is -8.15%.

With `COc1ccc(C=O)cc1Cn1ccnc1C`, the Potency result was “inactive” and the cell number change is -21.5%.

Regarding `O=S(=O)(NCCc1ccccn1)c1ccc(-c2ccccn2)s1`, the Potency result is “inactive” and the cell number change was -6.49%.

For the molecule `Cc1cc(S(=O)(=O)NCc2cccnc2)ccc1-n1cnnn1`, the Potency entry was “inactive” and the cell number change came out at 2.93%.

For the molecule `Cc1ccc(NC(=O)CS(=O)CC(=O)N(CC(=O)NC(C)(C)C)c2cccc(C)c2C)cc1` (stereo not drawn), the Potency result was “inactive” and the cell number change turned out to be 1.3%.

Take `Cc1ccc(S(=O)(=O)NCCCC(=O)N2CCC(C)CC2)cc1`: the Potency is 16.4 µM (active) and the cell number change was -15.3%.

For `CC1CCCN(CCC(=O)c2ccc(Br)cc2)C1` (stereo not drawn), the Potency entry was “inactive” and the cell number change was found to be -9.39%.

As to `Cc1nn(-c2ccccc2)c(Cl)c1/C=N/NC(=O)CNc1n[nH]c(=O)[nH]c1=O`, the Potency entry is “inactive” and the cell number change is 11.6%.

On to `OC(COc1c(F)cc(Br)cc1F)CN1CCc2ccccc2C1` (stereo not drawn), for which the Potency entry was “inactive” and the cell number change was -1.04%.

With `CCOC(=O)c1sc2nc(C)nc(SCC(=O)N(CC)C3CCS(=O)(=O)C3)c2c1C` (stereo not drawn), the Potency entry is “inactive” and the cell number change was -1.32%.

Turning to `CC1CCCCC1NC(=O)CN1C(=O)NC(Cc2ccccc2)(Cc2ccccc2)C1=O` (stereo not drawn), the Potency entry was “inactive” and the cell number change worked out at 27.7%.

Regarding `CC(/C=N/NC(=O)c1cccnc1)=C\c1ccco1`, the Potency result was “inactive” and the cell number change amounted to 4.96%.

`CCOc1cc(/C=C2\COc3ccccc3C2=O)cc(Br)c1OCC(=O)N(C)C`: the Potency result is “inactive” and the cell number change worked out at 21.8%.

Take `Cc1ccc(N=Nc2ccc3ccccc3c2O)cc1`: the Potency is 0.058 µM (active) and the cell number change was 1.47%.

As for `COc1ccc(COC(=O)c2cccc(S(=O)(=O)N3CCCC3)c2)cc1F`, the cell number change turned out to be -0.63% and the outcome was “inactive [at 0.369 µM]”.

With `Cc1ccc(C2(C)NC(=O)N(CC(=O)Nc3ccc4c(c3)CCC4)C2=O)cc1` (stereo not drawn), the Potency entry is “inactive” and the cell number change was found to be -12.5%.

As for `C/C(=N\NC(=O)c1c(C)nc2ccccn12)c1ccc(O)cc1O`, the Potency was 5.8 µM (active) and the cell number change was 6.25%.

As for `CCOC(=O)Cc1csc(SCC(=O)Nc2cccc(Cl)c2)n1`, the Potency result was “inactive” and the cell number change came out at 13.5%.

As for `CC(=O)Nc1ccc(NC(=O)CNC(=O)c2sc3ccccc3c2Cl)cc1`, the Potency entry was “inactive” and the cell number change was found to be 0.461%.

`Cc1ccc(NC(=O)CCNS(=O)(=O)c2ccc3[nH]c(=O)oc3c2)c(Cl)c1`: the Potency result is “inactive” and the cell number change was -2.47%.

Consider `CCOC(=O)c1sc(Nc2cccc(C)c2C)nc1C`, for which the Potency entry is “inactive”.
